# Measured values from article PMC4552634, “A New Set of Chemical Starting Points with Plasmodium falciparum Transmission-Blocking Potential for Antimalarial Drug Discovery” (PLoS ONE, 2015).
# Out of some 13,000 compounds screened, about 3,200 (25%) showed an effect of 50% or more. This is one part of the list.
# Test system: P. falciparum stage V gametocytes
# Parameters: BacTiter-Glo ATP luminescence viability of purified stage V gametocytes in 384-well plates, per cent inhibition versus DMSO
# Details: 48 h, 5 µM; inhibitor
row,SMILES,% Inhibition
1,Cc1cc(=O)c(-c2ccc(Sc3ccc(Cl)cc3)cc2)c(C)[nH]1 [TCMDC-137403],33.38%
2,O=C(Nc1cc(Cl)c(Cl)cc1NC(=O)c1cccc(-c2ccccc2)c1O)c1cccc(-c2ccccc2)c1O [TCMDC-139548],45.99%
3,CCCc1cc(C(C)=O)ccc1OCCCON1C(N)=NC(N)=NC1(C)C [TCMDC-131336],-2.455%
4,Cc1[nH]c2ccc([N+](=O)[O-])cc2c1C1=CCN(C)CC1 [TCMDC-139186],-16.2%
5,CC(=O)Nc1nc(C(=O)Nc2ccc(-c3cccc(-c4nc5ccc(F)cc5[nH]4)c3)cc2)cs1 [TCMDC-137122],-21.41%
6,CC(Nc1cc(-c2ccccn2)nc(-c2ccccn2)n1)c1ccccc1 (centres unmarked) [TCMDC-125420],24.2%
7,COc1cccc(CCc2nc3c(N4CCC(Cc5ccccc5)CC4)cccc3n2CC2CNCCO2)c1 (centres unmarked) [TCMDC-133535],83.91%
8,COC(=O)c1cccc(NC(=O)NC2CCN(c3ccnc(Nc4ccc(F)cc4)n3)C2)c1 (centres unmarked) [TCMDC-133606],-36.49%
9,O=C(CCCCCNC(=O)c1ccc(O)c(-c2ccc(Cl)c(Cl)c2)c1)NC1CCCCCC1 [TCMDC-140842],-20.8%
10,CN(C)Cc1cccc(-c2ccc3ccnc(N)c3c2)c1 [TCMDC-136795],100.3%
11,Cc1ccccc1CNc1noc(-c2c(-c3ccccc3)noc2C)n1 [TCMDC-134201],-15.74%
12,CN(C1CCC(NC(=O)/C=C/c2ccccc2)CC1)C1CC2(CCN(C(=O)OC(C)(C)C)CC2)c2ccccc21 (stereo not drawn) [TCMDC-132880],63.78%
13,CC(C)c1ccc(NC(=O)c2cccc(CN3CCCN(Cc4cccc(C#N)c4)CC3)c2)cc1 [TCMDC-135975],18.13%
14,CN1CCN(c2ncnc3ccc(NC(=O)Nc4ccc(Cl)c(Cl)c4)cc23)CC1 [TCMDC-139439],21.32%
15,Cc1ccc2cc(NC(=O)c3cccc(C(=O)Nc4ccc5nc(C)ccc5c4)n3)ccc2n1 [TCMDC-139460],-22.62%
16,O=C(NC(c1ccc(Cl)cc1)c1ccc2cccnc2c1O)c1ccccc1 (stereo not drawn) [TCMDC-123829],-93.03%
17,Cn1nc(-c2cccc(CNC3CCc4ccccc43)c2)c2cnc(NC3CCCC3)nc21 (centres unmarked) [TCMDC-135030],-10.51%
18,O=C(O)C(F)(F)F.c1ccc(CNCc2cccc(-c3ccc(-c4nc5ccccc5[nH]4)s3)c2)cc1 [TCMDC-132714],15.98%
19,CC(C)c1ccc(-c2noc(SCC(=O)N(C)c3ccc(F)cc3)n2)cc1 [TCMDC-124744],-3.802%
20,NC(=O)c1cc(-c2ccccc2)cc2c(C3CCC(NCc4ccccc4)C3)c[nH]c12 (stereo not drawn) [TCMDC-136335],119.1%
21,CN(C)Cc1ccc(-c2cccc(Nc3nccc(NCC(O)c4ccccc4)n3)c2)cc1 (centres unmarked) [TCMDC-136467],95.23%
22,O=C(NCc1cccc(F)c1)Nc1cccc(-c2ccc(-c3nc4ccc(C(F)(F)F)cc4[nH]3)cc2)c1 [TCMDC-133288],-40.45%
23,C=C[C@]1(C)C[C@@H](OC(=O)CSC2CN3CCC2C3)[C@@]2(C)C3C(=O)CC[C@@]3(CC[C@H]2C)[C@@H](C)[C@@H]1O (some centres unmarked) [TCMDC-139185],16.51%
24,COc1cccc(NC(=O)Nc2cc(-c3ccc4[nH]ncc4c3)cc3c2CNC3=O)c1 [TCMDC-133475],14.15%

row,SMILES,% Inhibition
1,CN(C)Cc1cc2c(O)c(Cc3ccccc3)ccc2o1 [TCMDC-124091],7.975%
2,CN(C)CCNC(=O)c1cc2c(-c3ccc(Cl)cc3)nn(C)c2s1 [TCMDC-123580],-36.25%
3,CC[C@H]1CN2CC[C@H]1C[C@H]2[C@H](O)c1cc(-c2cccc(F)c2)nc2ccc(OC)cc12 [TCMDC-141194],63.72%
4,O=C(c1cc(-c2cccs2)[nH]n1)N1CCN(S(=O)(=O)c2ccc(Cl)cc2)CC1 [TCMDC-124702],54.51%
5,CC(C)Cn1cc(C2CCN(CCN3CCC(CNC(=O)c4ccc(-c5ccc(C#N)cc5)cc4)CC3)CC2)c2ccccc21 [TCMDC-138849],100.8%
6,CCOC(=O)c1ccc(NCc2ccccn2)cc1 [TCMDC-123821],-4.555%
7,COc1ccc(CNC(=O)Nc2cc3cc(-c4ccc(CN5CCCC5)cc4)ccc3n3c(C)nnc23)cc1 [TCMDC-136720],98.19%
8,CNC(=O)c1ccccc1Nc1nc(Nc2cccnc2)ncc1C [TCMDC-134211],33.23%
9,Nc1nc(N)c2c(ccc3c2ccn3Cc2ccc3c(c2)OCO3)n1 [TCMDC-137808],102.2%
10,CC[C@H](C)CNC(=O)c1cccc(-c2ccc(CN3CCC(N4CCCC4)CC3)cc2)n1 [TCMDC-134249],57.67%
11,CC(C)(C)c1cc(Cn2ccnc2)cc(C(C)(C)C)c1O [TCMDC-131317],-23.04%
12,COc1cc(C(=O)Nc2ccc3nc(N4CCN(C)CC4)cc(C)c3c2)cc(OC)c1OC [TCMDC-123591],10.02%
13,Cc1cc(-c2cccc(CNCc3ccccc3)c2)ccc1S(=O)(=O)NCCN1CCCC1 [TCMDC-132382],4%
14,COc1ccc(CC(=O)Nc2ccc(-c3cccc(-c4nc5c(C)cccc5[nH]4)c3)cc2)cc1O [TCMDC-132145],-7.504%
15,O=C(Nc1ccc(OC2CCN(Cc3ccccc3)C2)c(Cl)c1)c1ccco1 (stereo not drawn) [TCMDC-133971],37.01%
16,CCCCc1ccc(C(=O)Nc2ccc3nc(N4CCN(C)CC4)cc(C)c3c2)cc1 [TCMDC-125570],-31.24%
17,Cc1ccc(NC(=O)c2c(C)noc2-c2snnc2C)cc1 [TCMDC-125783],10.03%
18,CC(=O)Nc1nc(C(=O)Nc2ccc(-c3cccc(-c4nc5c(C)cccc5[nH]4)c3)cc2)cs1 [TCMDC-137131],-2.039%
19,Cc1cccc2[nH]c(-c3cccc(-c4ccc(NC(=O)Cc5cnc[nH]5)cc4)c3)nc12 [TCMDC-136951],17.26%
20,C=CCOc1cccc2c1CCN(CCN1CCC(NC(=O)c3ccc(-c4ccc(Cl)cc4)cc3)CC1)C2 [TCMDC-135633],-61.81%
21,Cc1cc(=O)c(C2CCC(c3ccc(Cl)cc3)CC2)c(C)[nH]1 (stereo not drawn) [TCMDC-138154],9.202%
22,CCCCCN1CCCCC(NS(=O)(=O)c2ccc(C(=O)Nc3cccc(C(F)(F)F)c3)cc2)C1 (centres unmarked) [TCMDC-132778],-0.2647%
23,O=c1cc(NCCCNCc2sc(Br)nc2Br)[nH]c2ccccc12 [TCMDC-140422],-16.17%
